Counter-ions that a name gives are not always drawn. ± gives the standard deviation of the averaged measurements.
How the values were obtained:
Assay in all cases: growth (OD600 after 10 h); higher = more growth (less inhibition)
[1] = tested on: E. coli TESEC Alr+ wild-type control; settings: compound 0.1 mM; raw OD600 reference: median of DMSO wells 0.241, cell-free background 0.041
Method: (§1)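 TESEC Mtb Alr E. coli, or the Alr+ wild-type control, in 384-well plates with Prestwick library compounds at 0.1 mM and 1% DMSO, across arabinose induction levels of 1E3 to 1E7 nM. Growth is read as OD600 after 10 h at 37 °C in triplicate biological replicates.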

E. coli TESEC Mtb Alr [2] = settings: compound 0.1 mM
Method: as §1

E. coli TESEC Mtb Asd = settings: compound 0.1 mM
Method: (§2)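 TESEC E. coli strains in which the native enzyme is deleted and replaced by arabinose-inducible Mtb Asd, DapB, CysH or TrpD, each grown in its selective medium. Strains were screened against the Prestwick library at 0.1 mM and 1% DMSO in 384-well format at low and high arabinose induction. Growth is read as OD600 after 10 h in triplicate.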

E. coli TESEC Mtb DapB = settings: compound 0.1 mM
Method: as §2

E. coli TESEC Mtb Alr [3] = settings: compound 0.1 mM; remark: listed apart in the source
Method: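 TESEC Mtb Alr E. coli (ΔaraC ΔtolC ΔentC Δalr ΔdadX, arabinose-inducible Mtb Alr) or the Alr+ wild-type control strain, grown in defined M9-fructose medium without D-alanine in 96-well plates with Prestwick library compounds at 0.1 mM and 1% DMSO. Low Alr induction is 0.1 µM arabinose and high induction is 10 mM arabinose.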

[4] = arabinose 1000 nM, raw OD600 reference: median of DMSO wells 0.294, cell-free background 0.041
[5] = arabinose 10000 nM, raw OD600 reference: median of DMSO wells 0.264, cell-free background 0.041
[6] = arabinose 100000 nM, raw OD600 reference: median of DMSO wells 0.201, cell-free background 0.041
[7] = arabinose 1000000 nM, raw OD600 reference: median of DMSO wells 0.193, cell-free background 0.041
[8] = arabinose 10000000 nM, raw OD600 reference: median of DMSO wells 0.146, cell-free background 0.041
[9] = arabinose induction (level): High, raw OD600 reference: median of DMSO wells 0.331, cell-free background 0.041
[10] = arabinose induction (level): Low, raw OD600 reference: median of DMSO wells 0.417, cell-free background 0.041
[11] = arabinose induction (level): High, raw OD600 reference: median of DMSO wells […], cell-free background 0.041
[12] = arabinose induction (level): Low, raw OD600 reference: median of DMSO wells 0.227, cell-free background 0.041
[13] = arabinose 100 nM, raw OD600 reference: median of DMSO wells 0.413, cell-free background 0.052
[14] = arabinose 10000000 nM, raw OD600 reference: median of DMSO wells […], cell-free background 0.052

Compound | growth [1] | growth (E. coli TESEC Mtb Alr [2]; [4]) | growth (E. coli TESEC Mtb Alr [2]; [5]) | growth (E. coli TESEC Mtb Alr [2]; [6]) | growth (E. coli TESEC Mtb Alr [2]; [7]) | growth (E. coli TESEC Mtb Alr [2]; [8]) | growth (E. coli TESEC Mtb Asd; [9]) | growth (E. coli TESEC Mtb Asd; [10]) | growth (E. coli TESEC Mtb DapB; [11]) | growth (E. coli TESEC Mtb DapB; [12]) | growth (E. coli TESEC Mtb Alr [3]; [13]) | growth (E. coli TESEC Mtb Alr [3]; [14])
C=C1CC[C@@]2(O)[C@H]3Cc4ccc(O)c5c4[C@@]2(CCN3CC2CC2)[C@H]1O5 [Nalmefene hydrochloride] | 0.238 ± 0.013 | 0.3098 ± 0.003 | 0.274 ± 0.0086 | 0.157 ± 0.0079 | 0.19 ± 0.005 | 0.1356 ± 0.0009 | 0.193 ± 0.041 | 0.328 ± 0.08 | 0.194 ± 0.028 | 0.226 ± 0.027 | 0.425 ± 0.007 | 0.327 ± 0.022
C=CC[C@]1(O)CC[C@H]2[C@@H]3CCC4=CC(=O)CCC4=C3C=C[C@@]21C [Altrenogest] | 0.132 ± 0.0045 | 0.16 ± 0.0073 | 0.167 ± 0.0079 | 0.144 ± 0.0049 | 0.0767 ± 0.0035 | 0.118 ± 0.005 | 0.148 ± 0.027 | 0.126 ± 0.021 | 0.148 ± 0.002 | 0.162 ± 0.006 | 0.376 ± 0.0056 | 0.134 ± 0.011
CC(C)N(CCC(C(N)=O)(c1ccccc1)c1ccccn1)C(C)C (stereo unspecified) [Disopyramide] | 0.2355 ± 0.0022 | 0.285 ± 0.018 | 0.25 ± 0.0026 | 0.195 ± 0.0071 | 0.171 ± 0.0034 | 0.14 ± 0.0064 | 0.313 ± 0.084 | 0.408 ± 0.057 | 0.175 ± 0.0095 | 0.195 ± 0.02 | 0.41 ± 0.0056 | 0.351 ± 0.007
C[N+](C)(C)CCCCCCCCCC[N+](C)(C)C [Decamethonium bromide] | 0.246 ± 0.0085 | 0.286 ± 0.015 | 0.2525 ± 0.0016 | 0.214 ± 0.022 | 0.208 ± 0.003 | 0.13 ± 0.0017 | 0.369 ± 0.032 | 0.444 ± 0.043 | 0.234 ± 0.021 | 0.242 ± 0.0099 | 0.39 ± 0.017 | 0.376 ± 0.022
COc1cc2c(c(OC)c1OC)-c1ccc(OC)c(=O)cc1[C@@H](NC(C)=O)CC2 [Colchicine] | 0.226 ± 0.0076 | 0.262 ± 0.034 | 0.267 ± 0.0042 | 0.204 ± 0.025 | 0.185 ± 0.0039 | 0.144 ± 0.0049 | 0.276 ± 0.063 | 0.355 ± 0.1 | 0.204 ± 0.018 | 0.228 ± 0.035 | 0.423 ± 0.038 | 0.322 ± 0.0069
CC(C)(C)NCC(O)c1cc(Cl)c(N)c(Cl)c1 (stereo unspecified) [Clenbuterol hydrochloride] | 0.226 ± 0.0046 | 0.292 ± 0.0084 | 0.246 ± 0.005 | 0.252 ± 0.011 | 0.215 ± 0.005 | 0.157 ± 0.0026 | 0.35 ± 0.0059 | 0.231 ± 0.031 | 0.185 ± 0.011 | 0.191 ± 0.0053 | 0.398 ± 0.011 | 0.355 ± 0.024
CC[C@@]1(O)C(=O)OCc2c1cc1n(c2=O)Cc2cc3ccccc3nc2-1 [Camptothecine (S,+)] | 0.2398 ± 0.0022 | 0.28 ± 0.012 | 0.267 ± 0.0074 | 0.192 ± 0.016 | 0.184 ± 0.0026 | 0.141 ± 0.0034 | 0.292 ± 0.075 | 0.43 ± 0.046 | 0.199 ± 0.01 | 0.228 ± 0.039 | 0.465 ± 0.052 | 0.434 ± 0.031
CC(C)[N+](C)(CCC(C(N)=O)(c1ccccc1)c1ccccc1)C(C)C [Isopropamide iodide] | 0.211 ± 0.003 | 0.285 ± 0.0086 | 0.248 ± 0.0032 | 0.199 ± 0.015 | 0.147 ± 0.0039 | 0.142 ± 0.0052 | 0.268 ± 0.036 | 0.41 ± 0.036 | 0.211 ± 0.025 | 0.201 ± 0.0096 | 0.399 ± 0.025 | 0.331 ± 0.013
C[N+]1([O-])[C@@H]2C[C@@H](OC(=O)[C@H](CO)c3ccccc3)C[C@H]1[C@@H]1O[C@@H]12 (stereo partly specified) [Scopolamin-N-oxide hydrobromide] | 0.262 ± 0.013 | 0.3 ± 0.013 | 0.28 ± 0.0081 | 0.24 ± 0.027 | 0.19 ± 0.0068 | 0.165 ± 0.0072 | 0.334 ± 0.068 | 0.408 ± 0.035 | 0.221 ± 0.012 | 0.257 ± 0.025 | 0.411 ± 0.021 | 0.347 ± 0.018
Oc1cc(Cl)ccc1Oc1ccc(Cl)cc1Cl [Triclosan] | 0.0414 ± 0.0012 | 0.0413 ± 0.0016 | 0.04137 ± 0.00025 | 0.04127 ± 0.00015 | 0.0423 ± 0.0022 | 0.04107 ± 0.00021 | 0.0494 ± 0.0062 | 0.04643 ± 0.00015 | 0.0466 ± 0.0004 | 0.0475 ± 0.0016 | 0.052 ± 0.0048 | 0.054 ± 0.001
CN1[C@@H]2C[C@@H](OC(=O)[C@H](CO)c3ccccc3)C[C@H]1[C@@H]1O[C@@H]12 [Scopolamine hydrochloride] | 0.252 ± 0.0082 | 0.321 ± 0.023 | 0.292 ± 0.011 | 0.207 ± 0.012 | 0.182 ± 0.0041 | 0.157 ± 0.0084 | 0.469 ± 0.011 | 0.453 ± 0.025 | 0.201 ± 0.031 | 0.228 ± 0.03 | 0.408 ± 0.016 | 0.36 ± 0.01
CCCC(C)(COC(N)=O)COC(=O)NC(C)C (stereo unspecified) [Carisoprodol] | 0.237 ± 0.008 | 0.287 ± 0.011 | 0.283 ± 0.0077 | 0.211 ± 0.014 | 0.198 ± 0.0098 | 0.142 ± 0.0024 | 0.268 ± 0.02 | 0.322 ± 0.083 | 0.155 ± 0.0092 | 0.191 ± 0.015 | 0.403 ± 0.01 | 0.341 ± 0.015
C[C@@]12N[C@@H](Cc3ccccc31)c1ccccc12 [(-)-MK 801 hydrogen maleate] | 0.226 ± 0.014 | 0.29 ± 0.013 | 0.247 ± 0.0096 | 0.138 ± 0.0052 | 0.113 ± 0.0073 | 0.132 ± 0.0029 | 0.244 ± 0.014 | 0.514 ± 0.039 | 0.213 ± 0.036 | 0.221 ± 0.018 | 0.412 ± 0.017 | 0.2863 ± 0.0016

From the supplement of paper PMC9262897, “Low-cost anti-mycobacterial drug discovery using engineered E. coli” (Nature Communications, 2022)
